In PubChem BioAssay (Tox21):
Records with an inconclusive call do not appear. Unmarked numbers belong to inactive results. Activity calls are given as the source filed them. Calls follow the shape of the full dose curve.

These molecules were tested against Thyrotropin receptor (Homo sapiens) (UniProt P16473) (assay: qHTS assay to identify small molecule agonists of the thyroid stimulating hormone receptor (TSHR) signaling pathway (AID 1224843; also: nearly all actives have a fitted effect of over 45% in size)). Conditions: TSHR-HEK293 cells, cAMP HTRF, agonist mode, 30 min; series mostly up to 92.4 µM; activation: at the top concentration.
Sequence of Thyrotropin receptor (Homo sapiens) (P16473 whole entry, looked up): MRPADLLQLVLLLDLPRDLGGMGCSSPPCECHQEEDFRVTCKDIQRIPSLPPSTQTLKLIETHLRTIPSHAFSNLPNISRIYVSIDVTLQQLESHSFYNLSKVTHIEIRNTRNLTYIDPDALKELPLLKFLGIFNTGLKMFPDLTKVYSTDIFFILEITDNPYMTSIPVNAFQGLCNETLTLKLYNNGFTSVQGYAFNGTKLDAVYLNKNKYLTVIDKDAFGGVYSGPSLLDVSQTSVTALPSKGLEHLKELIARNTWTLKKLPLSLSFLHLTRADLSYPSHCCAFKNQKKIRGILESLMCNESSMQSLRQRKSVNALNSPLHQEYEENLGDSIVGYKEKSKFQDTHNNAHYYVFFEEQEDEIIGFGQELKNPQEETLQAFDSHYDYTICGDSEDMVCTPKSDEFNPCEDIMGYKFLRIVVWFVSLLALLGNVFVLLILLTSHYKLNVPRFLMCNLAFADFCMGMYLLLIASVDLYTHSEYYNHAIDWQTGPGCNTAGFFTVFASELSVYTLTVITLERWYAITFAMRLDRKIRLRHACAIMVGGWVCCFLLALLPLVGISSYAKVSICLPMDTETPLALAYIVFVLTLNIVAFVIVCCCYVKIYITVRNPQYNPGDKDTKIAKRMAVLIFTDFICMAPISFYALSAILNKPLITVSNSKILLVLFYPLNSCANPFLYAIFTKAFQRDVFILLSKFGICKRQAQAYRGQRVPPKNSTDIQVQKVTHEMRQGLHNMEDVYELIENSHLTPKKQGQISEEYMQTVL
Description: National Center for Advancing Translational Sciences [NCATS]
NIH Chemical Genomics Center [NCGC]
U.S. Environmental Protection Agency [EPA]
National Institutes of Environmental Health Sciences [NIEHS]
National Toxicology Program [NTP]
U.S. Food and Drug Administration [FDA]
TSHR is the receptor for thyrotropin (thyroid stimulating hormone or TSH), a member of the glycoprotein hormone family. TSH is released by the anterior pituitary gland and is the main regulator of thyroid gland growth and development. Upon binding circulating thyrotropin, a G-protein signal cascade activates adenylyl cyclase and […] cAMP concentration is increased. cAMP is a key second messenger involved extensively in cellular signal transduction pathways associated with the majority of G-protein coupled receptors (GPCRs). The activation of these GPCRs by neurotransmitters, lipids, nucleotides, peptides and hormones results in the activation or the inhibition of plasma membrane-bound adenylate cyclase through heterotrimeric G-proteins. A cell-based TSHR assay was used to screen the Tox21 10K library for compounds that can modulate TSHR in agonist mode.
Tox21 Assay Protocol Summary:
TSHR-Hek293 cells were dispensed at 800 cells/4uL/well in 1536-well white plates using a Multidrop dispenser. […] The plates were incubated at room temperature for 30 min. 2.5 ul/well of cAMP-d2 and 2.5ul/well of anti-cAMP-cryptate was added respectively into the assay plates using a Flying Reagent Dispenser. After 1 hr incubation at room temperature, the fluorescence intensity in the plates was measured using an Envision plate reader. Each test compound was measured at 15 concentrations and in triplicates.
% is scaled to controls: 0 for no effect and ±100 for the full control effect; potency is read from the fitted curve at half-maximal effect.

Compound | activation | Potency
Cc1ccc2oc(CN(Cc3ccccc3)C(=O)Nc3c(F)cc(F)cc3F)c(-c3ccc(Cl)cc3)c2c1 | -7.69% | 
CCCC/C=C/CCCCO | -3.21% | 
CC(C)(C)c1ccc(C(=O)CCCN2CCC(OC(c3ccccc3)c3ccccc3)CC2)cc1 |  | 11.9 µM (active)
C/C=C(\C)C(=O)OCc1ccccc1 | -16.4% | 
CCCCN1C(=O)[C@@H]([C@H](O)C2CCCCC2)NC(=O)C12CCN(Cc1ccc(Oc3ccc(C(=O)O)cc3)cc1)CC2 | -4.4% | 
CC1=C(/C=C/C(C)=C/C=C/C(C)=C/C=O)C(C)(C)CCC1 |  | 6.82 µM (active)
Cc1cc(C2CCCCC2)n(O)c(=O)c1 | -0.0555% [at 42.5 µM] | 
Oc1ccc2cc(SSc3ccc4cc(O)ccc4c3)ccc2c1 | 17.5% | 
CCCCCOc1ccccc1/C(=C\SC)n1ccnc1 |  | 21.1 µM (active)
C=CC(=O)OCCn1c(=O)n(CCOC(=O)C=C)c(=O)n(CCOC(=O)C=C)c1=O |  | 27.3 µM (active)
CC[C@H]1O[C@]2(CC[C@@H]1C)C[C@@H]1C[C@@H](C/C=C(\C)C[C@@H](C)/C=C/C=C3\CO[C@@H]4[C@H](O)C(C)=C[C@@H](C(=O)O1)[C@]34O)O2 | 26.7% | 
C1CCCC1 | 0.716% | 
CN(C)[C@@H]1C(=O)C(C(N)=O)=C(O)[C@@]2(O)C(=O)C3=C(O)c4c(O)cccc4C[C@H]3C[C@@H]12 | 7.39% [at 42.5 µM] | 
CC(NN)c1ccccc1 (stereo not given) | -0.741% [at 19 µM] | 
Clc1ccc2nsnc2c1NC1=NCCN1 | -0.0237% [at 42.5 µM] | 
C[C@]12CCC(=O)C=C1CC[C@@H]1[C@@H]2[C@@H](O)C[C@@]2(C)[C@H]1CC[C@]2(O)C(=O)COC(=O)CCC(=O)O | -2.24% [at 42.5 µM] | 
O=C(Nc1cccc([N+](=O)[O-])c1)c1cc2ccccc2cc1O | -14.9% | 
O=C(Nc1cccc(C(F)(F)F)c1)c1cc(Br)cc(Br)c1O | 25.3% | 
CN(C/C=C/C#CC(C)(C)C)Cc1cccc2ccccc12 | -0.267% [at 42.5 µM] | 
CC(C)(C)C(=O)OCOC(=O)[C@@H]1N2C(=O)[C@@H](NC(=O)[C@H](N)c3ccccc3)[C@H]2SC1(C)C | -1.02% [at 42.5 µM] | 

Compound | activation | Potency
O=C(O)c1c(Cl)cccc1Cl | 4.51% | 
OC1(c2ccc(Cl)c(C(F)(F)F)c2)CCN(CCCC(c2ccc(F)cc2)c2ccc(F)cc2)CC1 | 8.66% [at 42.5 µM] | 
CCN(C(=O)N(CC)c1ccccc1)c1ccccc1 |  | 61.1 µM (active)
O=C1C=CC(=O)N1 |  | 7.04 µM (active)
O=C1CCCCCN1SSN1CCCCCC1=O | -1.48% | 
CCCCCCCCn1sc(Cl)c(Cl)c1=O | 16.7% | 
N#CC1(c2ccc(F)cc2)CCC(=O)CC1 | 3.44% [at 42.5 µM] | 
CCc1cc(Cc2cc(CC)cc(C(C)(C)C)c2O)c(O)c(C(C)(C)C)c1 | 10.4% | 
CC1(C)CCC(C)(C)c2cc(C(=O)Nc3ccc(C(=O)O)cc3)ccc21 | -3.55% | 
C=C(C)C(=O)OCC[N+](C)(C)C | -8.64% | 
CCCCCCC[N+](CC)(CC)CCCCc1ccc(Cl)cc1 | -1.96% [at 42.5 µM] | 
CN(C)c1ccc(C2(c3ccc(N(C)C)cc3)OC(=O)c3cc(N(C)C)ccc32)cc1 | 13.4% | 
COc1cccc(N)c1 | -4.23% | 
Cc1cccc(N(C)C(=S)Oc2ccc3c(c2)C2CCC3C2)c1 (stereo not given) | -0.754% [at 42.5 µM] | 
N/C(=N\N=C\c1ccc(Cl)cc1)N/N=C/c1ccc(Cl)cc1 | 13.7% [at 42.5 µM] | 
CCCN(CCC)C(=O)C(CCC(=O)OCCCN1CCN(CCOC(=O)Cc2c(C)n(C(=O)c3ccc(Cl)cc3)c3ccc(OC)cc23)CC1)NC(=O)c1ccccc1 (stereo not given) | -1.55% [at 42.5 µM] | 
Cc1c(C)c2c(c(C)c1O)CCC(C)(COc1ccc(CC3SC(=O)NC3=O)cc1)O2 (stereo not given) | 6.34% [at 42.5 µM] | 
O=C(Oc1cccc2cccnc12)c1ccccc1 | -4.46% [at 42.5 µM] | 
CCOC(=O)O[C@]1(C(=O)OCCl)CC[C@H]2[C@@H]3CCC4=CC(=O)C=C[C@]4(C)[C@H]3[C@@H](O)C[C@@]21C | 0.949% [at 42.5 µM] | 
NC(=NCCCCCCN=C(N)/N=C(\N)Nc1ccc(Cl)cc1)/N=C(\N)Nc1ccc(Cl)cc1 |  | inactive
